# Hit rate of the full screen: of about 6,200 compounds, about 2,900 (47%) were called active. So high a share suggests a set chosen from earlier hits. The list shows a part of the results. Values without a mark were called inactive. Cut-off read from the data, not from the text of the source: active = inhibition above about 50%; inactive = the rest.
# Assay: Mycobacterium tuberculosis growth inhibition, primary screen (AID 1259343)
# Settings: inhibition: at 10 µM, active compounds read high; outcome: 10 uM
row,SMILES,inhibition
1,COc1cccc(-c2ccccc2NC(=O)C2CCN(CCC(C)c3ccc(C)o3)CC2)c1 (configuration not stated),80.1% (active)
2,CCc1c(C)nc(-n2nc(C)cc2NC(=O)c2cccc(OC)c2)[nH]c1=O,102% (active)
3,COc1ccc(C(=O)N2CCOC(CCc3ccccc3)C2)cc1F (configuration not stated),57.4% (active)
4,O=C(NCC(O)COc1cccc(Cl)c1Cl)C1CC1c1ccco1 (configuration not stated),12.8%
5,CCCCn1c(=O)[nH]c(=O)c2c1nc(COC(=O)C1CC1)n2C,12.4%
6,Cc1nonc1OCCCNc1ccc([N+](=O)[O-])cc1,37.2%
7,NC(c1ccccc1)c1csc(Nc2ccc(C(F)(F)F)cn2)n1 (configuration not stated),1.35%
8,O=S(=O)(NCc1ccc(Cl)cc1)N1CCCCCC1,10.6%
9,Brc1ccc2cc(Oc3ncccn3)ccc2c1,5.33%
10,CC1=NN(C(=O)c2ccccc2)C(C)(NN(C)c2ccccc2)C1 (configuration not stated),75.7% (active)
11,Cc1csc(CCNC(=O)C2CC2c2ccc(Cl)cc2)n1 (configuration not stated),79.1% (active)
12,NC(Cc1ccc(Cl)cc1)c1csc(Nc2ccc(-c3ccccc3)nn2)n1 (configuration not stated),91.2% (active)
13,CN(CCOc1ccc(F)cc1)Cc1nc2cc(Cl)ccc2c(=O)[nH]1,-0.34%
14,CCc1ccc(CN(C)Cc2nc(-c3cccc(Cl)c3)no2)nc1,24.1%
15,CC(C)CNC(=O)C(=O)NCCCc1ccc(N(C)C)cc1,33%
16,O=c1c(Cl)c(Nc2ccc3c(c2)CCC3)cnn1-c1ccccc1,21.7%
17,CC1=NN(c2nc(C)cc(C)n2)C(=O)C1Cc1ccccc1Cl (configuration not stated),-7.67%
18,COCCN(CC(=O)N(Cc1ccc(F)cc1)Cc1ccco1)C(=O)N(C)C,22.5%
19,CC1CC(N2CCN(c3nccs3)CC2)C(=O)O1 (configuration not stated),2.21%
20,CN(Cc1cc(-c2ccncc2)no1)Cc1cc2ccccc2o1,23.3%
21,COc1ccc(NC(=O)N2CCN(CCCOC(c3ccc(Cl)cc3)c3ccc(Cl)cc3)CC2)cc1,10.1%
22,Cc1ccc(/C=C/S(=O)(=O)N2CC(C(N)=O)c3ccccc32)cc1 (configuration not stated),-0.07%
23,CC(C)(C)c1nnc2sc(SCC(=O)NCC3CCCCC3)nn2c1=O,73.1% (active)

row,SMILES,inhibition
1,CCCCNC(=O)NCC12CC3CC(CC(C3)C1)C2,74.1% (active)
2,Cc1ccccc1CN1CCN2C(C(=O)Nc3ccc(-n4cccc4)cc3)=COC2=NC1=O,88.2% (active)
3,CCC(C)C(=O)Nc1nc(-c2ccc(Cl)cc2)c(C)s1 (configuration not stated),70.1% (active)
4,O=C(Nc1ccc(-c2ccco2)cc1)C1CCCN(Cc2cccc3c2OCO3)C1 (configuration not stated),85% (active)
5,Cc1cccc(NC(=O)c2n[nH]c([N+](=O)[O-])c2Br)c1C,86.8% (active)
6,CCCCc1ccc(NC(=O)CCS(=O)(=O)c2ccc(Cl)cc2)cc1,-52.4%
7,CCc1cn[nH]c1C1CCN(c2noc(-c3ccccc3)n2)CC1,20.9%
8,COc1cccc(C(=O)Nc2cc(C)nn2-c2nc(C)cc(=O)[nH]2)c1OC,101% (active)
9,C=CCn1c(SCC(=O)NC(=O)NC)nnc1-c1ccncc1,-1.24%
10,N#Cc1cccc(COC(=O)CC(NC(N)=O)c2cccs2)c1 (configuration not stated),-9.57%
11,Cc1ccc(OCC(=O)Nc2cc(-c3ccco3)nn2-c2nc(C)c(C)c(=O)[nH]2)cc1,101% (active)
12,Cc1cc(C(=O)N(CCCN(C)C)c2nc3ccc(Cl)cc3s2)nn1C,30.6%
13,Nc1nn(C(=O)CC2CCCO2)cc1-c1cccc(Cl)c1 (configuration not stated),83.6% (active)
14,CC(C)c1ccc(OP(N)(=O)Oc2ccccc2F)cc1 (configuration not stated),12.2%
15,Cc1ccc(C2CC2C(=O)NS(=O)(=O)c2ccc(F)cc2)s1 (configuration not stated),-6%
16,CCOc1nc(C#N)nc(N2CCOCC2)n1,22.3%
17,COc1ccccc1/C=C/C=C1N=C(/C=C/c2ccc(C)cc2)OC\1=O,81.8% (active)
18,O=C(Nc1ccccc1)Nc1ccc(Cl)c(Cl)c1,95.9% (active)
19,Cc1ccc2c(Cl)cc(Cl)c(O)c2n1,47.9%
20,O=C(Cc1cc(-c2ccc(F)cc2F)on1)NCCC1=CCCCC1,85.6% (active)
21,Cc1cc(=O)[nH]c(-n2nc(C3CC3)cc2NC(=O)c2ccc(F)c(F)c2)n1,99.9% (active)
22,O=C(O)c1ccccc1-c1c2cc(Br)c(=O)cc-2oc2[c]([Hg])c(O)c(Br)cc12,66.5% (active)
23,O=S(=O)(NCc1ccc(F)cc1)c1ccc2c(c1)CCCC2,89.6% (active)

row,SMILES,inhibition
1,O=S(=O)(Nc1ccc(OC(F)F)c(Cl)c1)c1ccc(F)c(Cl)c1,-3.78%
2,Cc1cc(=O)[nH]c(-n2nc(C3CC3)cc2NC(=O)COc2ccc(F)cc2)n1,99.9% (active)
3,Cc1cccc(OCCNC(=O)c2c(NC(=O)C3CC3)sc(C)c2C)c1,20.2%
4,O=C(Cc1cc(-c2cc3ccccc3o2)on1)N1CCCc2ccccc21,66.9% (active)
5,CN(C)C(=O)n1nnnc1Cc1ccc(-c2ccccc2)cc1,39.2%
6,Cc1ccc(S(=O)(=O)N2CCC(NC(=O)C(C)Oc3ccc(Cl)cc3Cl)CC2)cc1 (configuration not stated),10.4%
7,O=c1oc2c(c(O)c1-c1ccccc1)-c1ccccc1CC2,81% (active)
8,Cc1ccc(C=NNC(=O)NC2CCCCC2)o1,-14.7%
9,N#Cc1cccc(S(=O)(=O)Oc2ccccc2)c1,68.3% (active)
10,Cc1nc(NCc2ccco2)c2c3c(sc2n1)CCCC3,59.1% (active)
11,COC(=O)c1ccc(NC(=O)CCc2ccncc2)cc1C,92.8% (active)
12,N#Cc1c(NC(=O)c2ccc([N+](=O)[O-])s2)sc2c1CCCC2,99.4% (active)
13,CN(C)c1ccc(C=NC2=NN(c3ccccc3)CC2)cc1,90.3% (active)
14,CCn1c(=S)[nH]c2sc3c(c2c1=O)CCC(C)C3 (configuration not stated),21.2%
15,COc1ccc(-n2nnc3c(SCc4cccc(F)c4)ncnc32)cc1,88.2% (active)
16,Cc1ccc(-c2nnc(-c3ccccc3N)[nH]c2=O)cc1C,49.2%
17,Fc1ccc(CNc2ncnc3c2cnn3-c2ccc(F)cc2)cc1,-7.37%
18,O=C(Nc1ccc(-c2cscn2)cc1)C1CCCN(Cc2ccon2)C1 (configuration not stated),inactive
19,N#CC(C(=O)C1c2ccccc2-c2ccccc21)c1nc2ccccc2s1 (configuration not stated),33.3%
20,c1ccc(Nc2ccc(OCc3nn[nH]n3)cc2)cc1,10.5%
21,Cc1cccc(-c2ccc(NC(=O)C3CCN(C(=O)CC4CCCC4)CC3)cc2)c1,89.3% (active)

# — PubChem BioAssay AID1259343 (VanderVen Lab, College of Veterinary Medicine, Cornell …, 2017)
